Screening results: PubChem BioAssay, several laboratories
Most compounds without a hit are left out; they make up all but 2.9% or so of the library.
CRFR2-BP ag: agonists of CRF-BP/CRF-R2 complex, primary screen, cell-based, HEK293, calcium dye fluorescence, uHTS. calcium dye fluorescence (FLIPR); percent of saturating CRF peptide response. activation, % at 13.2 µM. actives 0.46% (n = 350,000);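 active = activation of at least 50%, plus an integration ratio under a set limit after plate pattern correction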;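 note: plate controls were neutral control wells without compound for no effect and CRF at EC100 for full effect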
MEKK2mut PB1 HTS: MEK5 binding signal on mutant MEKK2 PB1, primary screen, biochemical, multiplex bead flow cytometry, Alexa488-MEK5 | Alexa488-MEK5 binding to MEKK2 mutant | percent response, % at 10 µM | actives 0.35% (n = 290,000); in the data active = percent response above about 24%, passing the limit was not always enough
MEKK2wt PB1 HTS: modulators of MEK5 binding to wildtype MEKK2, primary screen, biochemical, multiplex bead flow cytometry, Alexa488-MEK5; Mitogen-activated protein kinase kinase kinase 2 (Homo sapiens), Q9Y2U5; Alexa488-MEK5 binding to MEKK2 WT; actives lie on both sides; binding response (% of control), % at 10 µM; actives 1.1% (n = 290,000); AID 1531, 2009; in the data active = binding response below about 67% or above about 130%
ABCB6 inh 2: ABCB6 transporter inhibitors, primary screen, K562-ABCB6 cells, flow cytometry, MLPCN library; actives 0.19% (n = 360,000); ATP-binding cassette sub-family B member 6 (Homo sapiens), Q9NP58; fluorescence ratio to DMSO, % at 10 µM; K562-ABCB6 porphyrin accumulation, 1 h; stronger effect = lower value;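 active = fluorescence ratio to DMSO below 75%, the collection mean minus 3 SD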;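 note: signal is porphyrin accumulated inside mitochondria; 100% equals median channel fluorescence of DMSO control wells; lower ratio means ABCB6 inhibition with less porphyrin fluorescence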
Target sequence (Q9NP58 whole entry, looked up): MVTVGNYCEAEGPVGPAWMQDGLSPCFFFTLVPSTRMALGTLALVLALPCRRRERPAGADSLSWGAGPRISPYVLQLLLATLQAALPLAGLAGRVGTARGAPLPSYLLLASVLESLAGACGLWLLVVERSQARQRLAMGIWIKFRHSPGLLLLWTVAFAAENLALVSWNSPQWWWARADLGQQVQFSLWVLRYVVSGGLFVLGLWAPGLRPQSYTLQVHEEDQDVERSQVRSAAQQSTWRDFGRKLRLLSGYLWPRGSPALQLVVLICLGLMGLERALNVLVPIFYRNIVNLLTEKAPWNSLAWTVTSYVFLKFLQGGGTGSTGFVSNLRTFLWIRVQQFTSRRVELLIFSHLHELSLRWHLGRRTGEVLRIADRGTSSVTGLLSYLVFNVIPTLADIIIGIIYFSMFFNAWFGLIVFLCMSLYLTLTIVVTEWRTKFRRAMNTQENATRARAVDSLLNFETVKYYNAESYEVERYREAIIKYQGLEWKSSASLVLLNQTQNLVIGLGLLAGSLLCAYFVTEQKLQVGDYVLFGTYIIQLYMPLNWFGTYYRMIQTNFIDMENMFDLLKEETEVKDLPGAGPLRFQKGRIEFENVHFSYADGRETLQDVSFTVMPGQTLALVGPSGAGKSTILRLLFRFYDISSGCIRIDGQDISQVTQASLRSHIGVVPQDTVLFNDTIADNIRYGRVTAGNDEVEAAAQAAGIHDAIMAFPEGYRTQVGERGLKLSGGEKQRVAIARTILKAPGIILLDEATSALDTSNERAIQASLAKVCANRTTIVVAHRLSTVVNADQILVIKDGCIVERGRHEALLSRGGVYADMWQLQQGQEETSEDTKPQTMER
MEKK3 PB1 HTS: modulators of MEKK3-MEK5 PB1 binding, primary screen, biochemical, wildtype MEKK3, multiplex bead flow cytometry, Alexa488-MEK5 | bead-based flow cytometry, Alexa488-MEK5 binding to MEKK3; actives lie on both sides; 0 = blocked by unlabeled MEK5, 100 = vehicle | AID 1529, 2009 | binding response (% of control), % at 10 µM | actives 1.4% (n = 290,000);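 active = binding response more than 3 SD above or below the average of its plate-row segment, actives on both sides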;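 note: Alexa488 bead fluorescence after subtracting the streptavidin-only scavenger bead signal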
CRFBP-R2 block: antagonists of CRF-BP/CRF-R2 complex, primary screen, cell-based, HEK293, calcium dye fluorescence, uHTS; AID 588475, 2011; CRF-induced calcium fluorescence; inhibition, % at 11.8 µM; actives 0.59% (n = 350,000);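 active = inhibition of the ligand-induced calcium signal above about 50% at the single tested concentration, limit read from the data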
MEKK2wt confirm: modulators of MEK5 binding to wildtype MEKK2, confirmation, biochemical, single concentration, multiplex bead flow cytometry; actives 2.4% (n = 5,900); shares compounds with MEKK3 PB1 HTS; binding response (% of control), % at 10 µM; Alexa488-MEK5 binding to MEKK2 WT; actives lie on both sides; in the data active = binding response below about 16% or above about 210%; inactive = in between
MEKK2mut confirm: mutant MEKK2 PB1-MEK5 binding signal retest – biochemical, single concentration, multiplex bead flow cytometry, confirmation; percent response, % at 10 µM; actives 2% (n = 5,900); shares compounds with MEKK3 PB1 HTS; Alexa488-MEK5 binding to MEKK2 mutant; in the data active = percent response mostly above about 71%, no sharp cut-off; inactive = mostly below about 38%;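 note: higher means compound restores mutant binding toward wildtype level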
MEKK3-MEK5 inh: MEKK3 wild-type PB1 binding to MEK5, inhibitors, confirmation, biochemical, bead multiplex flow cytometry, single concentration, wildtype. shares compounds with MEKK3 PB1 HTS. Alexa488-MEK5 binding to MEKK3; stronger effect = lower value. binding response (% of control), % at 10 µM. actives 1.8% (n = 5,900). AID 1894, 2009;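 active = binding response below 72% of control, or above a set upper limit, though filed actives all read lower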;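 note: 100% = DMSO only wells and 0% = binding blocked by excess unlabeled MEK5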
* marks the source's active call; other numbers are inactive results; [ ] = dose if it differs, or a comment.

Screening Nn1c(SCC(=O)N2CCOCC2)nnc1-c1cccnc1 returned CRFR2-BP ag 1, ABCB6 inh 2 96 and CRFBP-R2 block -5.
For CC1(C(=O)NS(=O)(=O)c2cccc(OC(F)F)c2)CCN1C(=O)Cc1ccccc1 (stereo not drawn) the results were ABCB6 inh 2 96.
CCOC(=O)c1cccnc1SCC(=O)N(CC)c1cccc(C)c1 was read as CRFR2-BP ag -1, MEKK2mut PB1 HTS -5, MEKK2wt PB1 HTS 94, ABCB6 inh 2 98, MEKK3 PB1 HTS 90 and CRFBP-R2 block 11.
CCN1CCN(c2cc(C)c3cc(NC(=S)NCCCN4CCc5ccccc5C4)ccc3n2)CC1 was read as CRFR2-BP ag -1, MEKK2mut PB1 HTS 21, MEKK2wt PB1 HTS 177*, ABCB6 inh 2 97, MEKK3 PB1 HTS 117, CRFBP-R2 block -23, MEKK2wt confirm 169, MEKK2mut confirm 52 and MEKK3-MEK5 inh 107.
CCCCCCCNC(=O)C1(CC2CC(c3cccc(Br)c3)=NO2)CCNCC1 (stereo not drawn) was read as CRFR2-BP ag 15, MEKK2mut PB1 HTS 23, MEKK2wt PB1 HTS 191*, ABCB6 inh 2 99, MEKK3 PB1 HTS 107, CRFBP-R2 block -46, MEKK2wt confirm 143, MEKK2mut confirm 17 and MEKK3-MEK5 inh 107.
Screening C=CCOc1nc2c(c(=O)n(C)c(=O)n2C)n1Cc1c(Cl)cccc1Cl returned CRFR2-BP ag -2, MEKK2mut PB1 HTS -6, MEKK2wt PB1 HTS 89, ABCB6 inh 2 83, MEKK3 PB1 HTS 81*[inhibitor], CRFBP-R2 block 36, MEKK2wt confirm 100, MEKK2mut confirm -4 and MEKK3-MEK5 inh 104.
For Cc1ccc(-c2nn3c(C)nnc3s2)cc1NCc1c(F)cccc1Cl the results were CRFR2-BP ag -1, MEKK2mut PB1 HTS -42, MEKK2wt PB1 HTS 50*[inhibitor], ABCB6 inh 2 94, MEKK3 PB1 HTS 50*[inhibitor], CRFBP-R2 block 15, MEKK2wt confirm 91, MEKK2mut confirm -13 and MEKK3-MEK5 inh 97.
C#CCOCCOCCOCCNc1nc(N2CCN(C(=O)[C@H]([C@@H](C)CC)n3cc([C@@H](N)Cc4ccc(O)cc4)nn3)CC2)nc(N2CCN(C(=O)[C@H](CCCCN)n3cc([C@@H](N)CC(C)C)nn3)CC2)n1 was read as MEKK2mut PB1 HTS 79*, MEKK2wt PB1 HTS 221*, MEKK3 PB1 HTS 113, MEKK2wt confirm 183, MEKK2mut confirm 110* and MEKK3-MEK5 inh 108.
Cc1ccccc1-c1ccnc2[nH]n(-c3ccccc3)c(=O)c12 was read as CRFR2-BP ag -1, MEKK2mut PB1 HTS 1, MEKK2wt PB1 HTS 98, ABCB6 inh 2 100, MEKK3 PB1 HTS 96 and CRFBP-R2 block -4.
Screening CC1C(=O)C(C)C(c2cccs2)NC1c1cccs1 (stereo not drawn) returned CRFR2-BP ag -2, MEKK2mut PB1 HTS 8, MEKK2wt PB1 HTS 124, ABCB6 inh 2 99, MEKK3 PB1 HTS 127*, CRFBP-R2 block 57*, MEKK2wt confirm 130, MEKK2mut confirm 11 and MEKK3-MEK5 inh 104.
O=C(NCC1CCCO1)NC12CC3CC(CC(C3)C1)C2 (stereo not drawn) was read as CRFR2-BP ag 0, MEKK2mut PB1 HTS -9, MEKK2wt PB1 HTS 91, ABCB6 inh 2 88, MEKK3 PB1 HTS 87 and CRFBP-R2 block 47.
For Cc1nn(Cc2ccccc2)c(C)c1NC(=O)CSc1n[nH]c(C)c1[N+](=O)[O-] the results were CRFR2-BP ag -1, MEKK2mut PB1 HTS 0, MEKK2wt PB1 HTS 100, ABCB6 inh 2 99, MEKK3 PB1 HTS 134*, CRFBP-R2 block 11, MEKK2wt confirm 100, MEKK2mut confirm 0 and MEKK3-MEK5 inh 100.
For O=C(O)c1ccc(N=Cc2c(O)ccc3ccccc23)cc1 the results were CRFR2-BP ag 0, MEKK2mut PB1 HTS 1, MEKK2wt PB1 HTS 100, ABCB6 inh 2 99, MEKK3 PB1 HTS 100 and CRFBP-R2 block 3.
For COc1ccc(C2c3ccc4ccccc4c3Oc3ncn(Cc4ccco4)c(=N)c32)cc1OC (stereo not drawn) the results were CRFR2-BP ag 0, MEKK2mut PB1 HTS 34, MEKK2wt PB1 HTS 161*, ABCB6 inh 2 98, MEKK3 PB1 HTS 103, CRFBP-R2 block -7, MEKK2wt confirm 147, MEKK2mut confirm 33 and MEKK3-MEK5 inh 109.
For CCC(C)C(NC(=O)C1CCC(C)CC1)C(=O)NCCc1ccc(S(N)(=O)=O)cc1 (stereo not drawn) the results were CRFR2-BP ag 0, MEKK2mut PB1 HTS 7, MEKK2wt PB1 HTS 105, ABCB6 inh 2 97, MEKK3 PB1 HTS 102 and CRFBP-R2 block 4.
CCCCNc1cc(C(=O)O)cc(S(N)(=O)=O)c1Oc1ccccc1 was read as CRFR2-BP ag 4, MEKK2mut PB1 HTS -1, MEKK2wt PB1 HTS 16*[inhibitor], ABCB6 inh 2 105, MEKK3 PB1 HTS 87, CRFBP-R2 block -8, MEKK2wt confirm 94, MEKK2mut confirm -6 and MEKK3-MEK5 inh 99.
Screening Cc1oc(-c2ccccc2Cl)nc1CSc1nc2c(c(=O)[nH]1)CCC2 returned CRFR2-BP ag -1, MEKK2mut PB1 HTS -8, MEKK2wt PB1 HTS 81, ABCB6 inh 2 100, MEKK3 PB1 HTS 75*[inhibitor], CRFBP-R2 block 2, MEKK2wt confirm 97, MEKK2mut confirm -3 and MEKK3-MEK5 inh 100.
COc1ccc(NC(=O)N(C)C[C@H]2Oc3ccc(NS(=O)(=O)c4c(C)noc4C)cc3C(=O)N([C@H](C)CO)C[C@@H]2C)cc1 was read as CRFR2-BP ag -1, ABCB6 inh 2 96 and CRFBP-R2 block 2.
`O=C(Nc1ccc(F)cc1F)Nc1csc2ccccc12` gave CRFR2-BP ag -1, MEKK2mut PB1 HTS 1, MEKK2wt PB1 HTS 102, ABCB6 inh 2 99, MEKK3 PB1 HTS 104 and CRFBP-R2 block -1.
